Screening results (PubChem)
TbPYK inhibitor: qHTS of Trypanosoma Brucei Inhibitors; AID 624173, 2012; Potency, µM (series often up to 76.8 µM), most hits filed as inhibitors; 0.12% of 410,000 active; pyruvate kinase (Trypanosoma brucei), Q57TT1; TbPYK enzyme, Kinase-Glo Plus ATP luminescence, 45 min; further: nearly all actives have a fitted effect of over 50% in size
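Activity of T. brucei pyruvate kinase was followed by Kinase-Glo Plus luminescence after the enzyme reacted 45 min at room temperature with 130 uM ADP (final) and substrate. Test compounds were added before ADP at multiple concentrations.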
FMDV inh: High Throughput Screening for Foot and Mouth Disease Virus Antivirals; FMDV antiviral cell-based qHTS; Potency, µM (top dose mostly 57.9 µM), hits mostly inhibitors; 1.2% of 410,000 active; AID 1159524, 2015; calls by dose curve; tested in HEK293T cells; further: read-out not given here; nearly all actives have a fitted effect of over 45% in size
RE007 growth inh: qHTS Assay for Inhibitors of the HIV-1 protein Vpr; S. pombe RE007 Vpr strain, BacTiter-Glo ATP luminescence, 24 h; Potency, µM (highest dose often 92.2 µM), actives largely listed as inhibitors; AID 651644, 2012; 0.21% of 360,000 active; active means well fitted falling curve with a large enough effect; inconclusive means small, poorly fitted or top-dose-only effect; inactive means no such curve, though single readings can be large or run the other way; further: nearly all actives have a fitted effect of over 50% in size
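Fission yeast RE007 carrying one integrated HIV-1 vpr copy, seeded at OD 0.01 in PMG+AL medium with 23 nL pinned compound. Grown 24 h at 30 degrees; viability read by BacTiter-Glo luminescence after 5 min.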
Sm TGR block: qHTS Assay for the Inhibitors of Schistosoma Mansoni Peroxiredoxins; purified TGR, DTNB reduction, TNB absorbance 405 nm; Potency, µM (series often up to 114 µM), hits mostly inhibitors; AID 485364, 2010; Schistosoma mansoni thioredoxin glutathione reductase (TGR), Q962Y6; 3% of 360,000 active; further: nearly all actives have a fitted effect of over 60% in size
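Kinetic colorimetric format: TGR-catalysed, NADPH-driven DTNB reduction monitored via TNB absorbance. Enzyme dispensed at 20 nM; compound exposure 15 min at room temperature before reaction start.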
HCMV inh: qHTS Assay for inhibitors of the human cytomegalovirus (HCMV) | HFF cells, HCMV-luciferase reporter, 72 h; stronger effect = lower value | activity change, negative = inhibition, % at 57.5 µM | 4.5% of 410,000 active; in the data active means activity change below about -60%; inconclusive means no clear call, values can overlap the other calls; inactive means above about -39%
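Inhibition of viral replication was scored as loss of reporter luminescence in HFFs infected with HCMV-luciferase (MOI 1 PFU/cell) for 72 h; compounds tested at 2 doses, normalized to buffer and Salinomycin controls.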
Giardia FBPA inh: qHTS Assay for Inhibitors of Fructose-1,6-bisphosphate Aldolase from Giardia Lamblia; A8B2U2; purified Giardia FBPA; Potency, µM (titrated, usually from 59.6 µM), most hits filed as inhibitors; 0.71% of 290,000 active; further: nearly all actives have a fitted effect of over 55% in size
Target sequence (A8B2U2 whole entry, looked up): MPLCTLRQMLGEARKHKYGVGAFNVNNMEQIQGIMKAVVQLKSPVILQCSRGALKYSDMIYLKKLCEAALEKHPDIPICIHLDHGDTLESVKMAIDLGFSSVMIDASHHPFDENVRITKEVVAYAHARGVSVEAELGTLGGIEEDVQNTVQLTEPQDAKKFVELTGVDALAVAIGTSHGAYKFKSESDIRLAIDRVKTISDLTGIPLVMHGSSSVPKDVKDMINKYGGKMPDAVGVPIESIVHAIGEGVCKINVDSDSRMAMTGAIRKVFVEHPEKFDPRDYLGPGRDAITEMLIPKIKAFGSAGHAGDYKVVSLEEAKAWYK
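Giardia FBPA (40 nM reagent) was preincubated 10 min at RT with compound (up to 57.5 uM final), then substrate plus GAPDH/TPI/NAD/arsenate coupling system with diaphorase/resazurin was added; resorufin fluorescence (525/598 nm) was read after 20 min.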
Of the large screens only hits and unclear results are named; the others gave an inactive call. This is a sample that favours compounds with a hit; in the whole collection about 7.7% have one here. Unless noted, the call rests on the fitted dose curve; in most records, active means well fitted curve in the direction sought with a large enough effect; inconclusive means small, poorly fitted or top-dose-only effect, or another doubt; inactive means no such curve, though single readings can be large; an effect the other way counts as inactive or inconclusive.

O=C1NC2c3c(I)sc(I)c3C(=O)C2O1 (stereo unspecified)	FMDV inh 40µM (no result: Sm TGR block, Giardia FBPA inh)
COCOc1ccc(Br)cc1C(=O)/C=C\c1ccc2c(c1)OCO2	none (no result: TbPYK inhibitor, FMDV inh, RE007 growth inh, Sm TGR block, HCMV inh)
CCCC(O)(c1ccccc1)C(CN1CCOCC1)c1ccccc1 (stereo unspecified)	HCMV inh inconclusive
O=C(c1ccc(Cn2c(=S)[nH]c3ccccc3c2=O)cc1)N1CCN(c2ccccn2)CC1	FMDV inh inconclusive, HCMV inh -65
Cc1ccc(C(=O)NCc2ccco2)cc1	none
c1ccc2c(CCC3CCNCC3)c[nH]c2c1	none (no result: FMDV inh, RE007 growth inh, Sm TGR block, HCMV inh, Giardia FBPA inh)
CC[C@@H]1OC(=O)[C@@H](C)[C@H](O[C@H]2C[C@@](C)(OC)[C@@H](O)[C@H](C)O2)C(C)[C@H](O[C@H]2O[C@@H](C)C[C@@H](N(C)C)[C@@H]2O)[C@@](C)(O)C[C@H](C)C(=O)[C@@H](C)[C@H](O)[C@@]1(C)O (stereo partly specified)	none (no result: TbPYK inhibitor, FMDV inh, RE007 growth inh, Sm TGR block, HCMV inh)
CC(C)CCC(O)(c1ccccc1)C(CN1CCOCC1)c1ccccc1 (stereo unspecified)	FMDV inh inconclusive, HCMV inh -66.7
CCOC(=O)c1c(NC(=O)c2cc3n(n2)C(C(F)(F)F)CC(c2cccs2)N3)sc(C)c1C (stereo unspecified)	HCMV inh inconclusive
CC(C)CNC(=O)N1CCN(S(=O)(=O)c2ccc3c(ccn3C)c2)CC1	none (no result: RE007 growth inh, Giardia FBPA inh)
COc1cccc(C(=O)c2cn(CC(=O)NCCc3ccccc3)c3nc(C)ccc3c2=O)c1	none (no result: RE007 growth inh, Giardia FBPA inh)
COc1ccc(NC(=O)Cn2cnc3c(nc4n3CCCCC4)c2=O)cc1Cl	none (no result: RE007 growth inh, Giardia FBPA inh)
COc1cc(C2SC[C@H]3C(=O)N(c4ccccc4)C(=O)N23)cc(OC)c1OC (stereo partly specified)	FMDV inh inconclusive (no result: RE007 growth inh, Giardia FBPA inh)
CCOC(=O)N1CCc2c(sc3c2c(=O)n(Cc2ccccc2)c(=O)n3Cc2c(F)cccc2Cl)C1	HCMV inh -68 (no result: RE007 growth inh, Giardia FBPA inh)
O=C(NNC(=O)C1CCC1)c1ccc(Br)cc1	none (no result: Giardia FBPA inh)
CC(=O)Nc1ccc(SCC(=O)c2cc(C)n(-c3ccccc3)c2C)cc1	HCMV inh -60
COc1ccccc1CNC(=O)CSC1=Nc2ccccc2N=C(c2ccc(F)cc2)C1	none (no result: RE007 growth inh, Giardia FBPA inh)
Cc1ccc(CNC(=O)C2CC(c3cc(C(F)(F)F)cc(C(F)(F)F)c3)=NO2)o1 (stereo unspecified)	Sm TGR block 18µM
COc1ccc(CCNC(=O)CS(=O)Cc2nc(-c3ccccc3Cl)oc2C)cc1OC (stereo unspecified)	Sm TGR block 56.2µM (no result: Giardia FBPA inh)
CC(=O)c1ccccc1C(=O)N1CCCC(C(=O)c2ccc(C(F)(F)F)cc2)C1 (stereo unspecified)	Sm TGR block 40µM
Cn1cccc1C(=O)N1CCC2(CC1)CN(C(c1ccccc1)c1ccccc1)C2	none (no result: RE007 growth inh, Sm TGR block, HCMV inh)
COc1cccc(C2=NOC(C(=O)Nc3cc(C)on3)C2)c1 (stereo unspecified)	HCMV inh -102
COc1ccc(Cn2c(CO)cnc2SCc2ccc(F)cc2)cc1	none (no result: RE007 growth inh, Giardia FBPA inh)
CN(C(=O)c1ccc2c(c1)N(Cc1ccc(F)cc1)C(=O)c1ccccc1S2(=O)=O)C1CCCCC1	none (no result: RE007 growth inh, Giardia FBPA inh)
Cc1ccc(C(=O)N/N=C\C=C\c2ccc(Br)cc2)cn1	none
O=c1c(Cl)c(NCCCO)cnn1-c1nc2ccccc2[nH]1	TbPYK inhibitor inconclusive, RE007 growth inh inconclusive, Sm TGR block 8.9µM, HCMV inh -98
CC(C)NC(=O)CCN1C(=O)c2ccccc2Sc2ncccc21	none
CC(C)N(C(=O)C[n+]1ccc(/C=N/O)cc1)C(C)C	none
NC(=O)c1ccc(-n2nnnc2SCC(=O)c2ccc(O)c(O)c2)cc1	HCMV inh -100
COc1ccccc1N1CCN(c2nc(CNC(=O)c3cc(C)oc3C)nc3ccccc23)CC1	none (no result: TbPYK inhibitor, RE007 growth inh, Sm TGR block, HCMV inh, Giardia FBPA inh)
CCN1C(=O)C(CC(=O)Nc2ccc(F)cc2)N(Cc2ccco2)C1=S (stereo unspecified)	Sm TGR block inconclusive
CC1=CCC2COC(c3ccc[n+](Cc4ccccc4)c3)C1C2 (stereo unspecified)	Sm TGR block 35.5µM, HCMV inh inconclusive, Giardia FBPA inh inconclusive
Cc1ccc(-n2nc3c(=O)n(C(C)C(=O)NCc4ccc(OC(C)C)cc4)nc(C)c3c2C)cc1 (stereo unspecified)	HCMV inh -77 (no result: RE007 growth inh, Giardia FBPA inh)
Cc1c(C)n(Cc2ccccc2)c2ncnc(NN)c12	FMDV inh inconclusive, HCMV inh -73
O=C(NCc1ccco1)c1ccc(C(=O)NCc2ccco2)cc1	HCMV inh -68.7 (no result: Sm TGR block, Giardia FBPA inh)
COc1cccc(OCC(O)CN2CCC(CN3C(=O)c4cccc5cccc(c45)C3=O)CC2)c1 (stereo unspecified)	FMDV inh inconclusive, HCMV inh -65.3
CN(C)c1ccc(C(=O)N/N=C/c2cc(Br)cc(Br)c2O)cc1	HCMV inh -90
O=C(CCN1C(=O)/C(=C\C=C\c2ccccc2)SC1=S)Nc1ccccc1C(=O)O	HCMV inh inconclusive (no result: Giardia FBPA inh)
CCCCOC(=O)n1c(=O)oc2ccccc21	HCMV inh -101.1
COC(=O)C1=C(C)NC(=O)C1(NC(=O)c1cc(OC)c(OC)c(OC)c1)C(F)(F)F (stereo unspecified)	none (no result: RE007 growth inh, Giardia FBPA inh)
